# The panel holds about 83,000 compounds, 20% with a hit somewhere; the sample as a whole holds those more often.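 A percent growth of 40 corresponds to 60% growth inhibition; 0 means no net growth; -100 means all cells died. Active threshold: below 10.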 A number with no mark means an inactive call. Active and inactive are the calls of the source.
# Tests used:
# Test in all cases: NCI-60 one-dose screen, 48 h (100 = growth as untreated, 0 = no growth, -100 = all killed)
# Conditions in all cases: 10 µM unless noted
# DU-145 prostate = tested on: DU-145 prostate
# K-562 leukemia = tested on: K-562 leukemia
# MALME-3M melanoma = tested on: MALME-3M melanoma
# MDA-MB-231 breast = tested on: MDA-MB-231 breast
# RXF 393 renal = tested on: RXF 393 renal
# SF-268 CNS = tested on: SF-268 CNS
# SF-295 CNS = tested on: SF-295 CNS
# SF-539 CNS = tested on: SF-539 CNS
# UACC-257 melanoma = tested on: UACC-257 melanoma
# M14 melanoma = tested on: M14 melanoma
Structure (SMILES),growth (DU-145 prostate),growth (K-562 leukemia),growth (MALME-3M melanoma),growth (MDA-MB-231 breast),growth (RXF 393 renal),growth (SF-268 CNS),growth (SF-295 CNS),growth (SF-539 CNS),growth (UACC-257 melanoma),growth (M14 melanoma)
N#Cc1c(-c2ccc(F)cc2)nc(N=Nc2c(O)[nH]c3ccc(Cl)cc23)nc1N1CCOCC1,40%,62.4%,38%,26.9%,8.65% (active),41.4%,13.9%,2.98% (active),57.3%,51.5%
CCOC(=O)/C=C1\SC(=Nc2ccc(C#N)cc2)N(CCN2C(=O)/C(=C/C(=O)OCC)SC2=Nc2ccc(C#N)cc2)C1=O,41.7%,7.43% (active),98.6%,16.3%,49.7%,29.7%,76.8%,41.6%,77.3%,52.3%
C#C[C@@]1(O)[C@@H](CO)O[C@@H](n2cc(Cl)c3c(N)ccnc32)[C@@H]1O,56.1%,42.8%,82.3%,57.4%,106%,87.4%,81.9%,89.3%,89.2%,85.3%
CCCCC(=O)Nc1c(C(=O)Nc2ccccc2)sc2nc3c(cc12)C(OC(=O)CCCC)CCC3 (stereo not given),87.9%,85.3%,105%,87.9%,95.2%,85.7%,101%,94.7%,110%,97.5%
O=c1[nH]nc(-c2ccccc2)c2sc(NC(=S)Nc3ccc(Cl)cc3)nc12,94.8%,80.6%,105%,101%,102%,93.3%,98.3%,98%,104%,97.4%
Cc1ccc(C2CC(c3ccc(Nc4nc(NCCO)nc(NCCO)n4)cc3)=NN2c2ccc(Cl)cc2)cc1 (stereo not given),62.6%,14.9%,67.3%,66.9%,-12.6% (active),56.8%,30.3%,39%,75.1%,61.4%
Nc1c(C(=O)Nc2cccc3ccccc23)sc2nc3c(cc12)CCCCC3,18.4%,8.68% (active),75.7%,49.4%,17.5%,46.3%,21.1%,-1.19% (active),63%,1.3% (active)
COc1cc2cc(c1Cl)N(C)C(=O)C[C@H](OC(=O)[C@H](C)N(C)C(=O)CCS)C[C@]1(C)O[C@H]1[C@H](C)[C@@H]1C[C@@](O)(NC(=O)O1)[C@H](OC)/C=C/C=C(\C)C2,2.17% (active),11.7%,64.3%,17.8%,43.6%,37.1%,3.96% (active),-17.1% (active),69.3%,1.73% (active)
c1ccc(-c2n(Cc3ccc4ccccc4n3)cc[n+]2Cc2ccc3ccccc3n2)cc1,65.8%,16.9%,19.8%,30.5%,52.2%,41.8%,67.8%,37.2%,-14.6% (active),34.6%
COC(=O)/C=C/c1cc(OC(C)=O)c2c(c1)C(C(=O)OC)C(c1ccc(OC(C)=O)c(OC(C)=O)c1)O2 (stereo not given),11.2%,6.86% (active),66.3%,16.4%,28.7%,39.6%,3.13% (active),-6.94% (active),45.4%,-6.22% (active)
CCCn1c2cc(OCc3cn(-c4ccc(Cl)cc4)nn3)ccc2c2ccnc(C)c21,95.7%,34.9%,98.7%,64.6%,73%,95.1%,81.6%,87.3%,61%,76.4%
Cc1ccccc1NC(=O)c1sc2nc(C)c(C(C)O)cc2c1N (stereo not given),81.8%,14.4%,60.2%,59.4%,44.9%,67.5%,39.5%,31.7%,52.5%,24.7%
O=c1[nH]nc(-c2ccc(Br)cc2)c2sc(NC(=S)Nc3ccc(Cl)cc3)nc12,110%,98.6%,94.2%,92.4%,111%,100%,96.8%,103%,113%,95.3%
NCCCn1c2c(c3cc(-c4ccn[nH]4)ccc3c1=O)C(=O)c1ccccc1-2,33.8%,6.99% (active),75.2%,68.1%,79.5%,52.8%,61.7%,75.2%,102%,74.8%
Cc1cccc2nc3c(n12)C(=O)C(=O)c1ccccc1-3,76.9%,28.9%,64.4%,63.9%,103%,80.8%,82.7%,69.3%,49.5%,67.1%
Cc1cc(O)cc(O)c1N=NC1=NCCS1,103%,89.7%,94.3%,97.1%,123%,94.6%,101%,100%,101%,98%
CN1CC=C(c2cc(NC(=O)Nc3ccc(Oc4ccnc(NC(=O)C5CC5)c4)c(F)c3)cc(C(F)(F)F)c2)CC1,9.52% (active),-12.2% (active),-32.5% (active),-11.8% (active),-27.4% (active),-1.76% (active),-9.64% (active),-47.9% (active),-0.573% (active),-38.3% (active)
CCC[S@@](=O)c1ccc2nc(NC(=O)OC)[nH]c2c1,107%,40.9%,89.2%,83.3%,95.2%,96.1%,88%,90.8%,57%,73.2%
COc1ccc(C(C)c2cc(OC)c(OC)c(OC)c2)cc1 (stereo not given),9.97% (active),7.1% (active),67.5%,30.5%,24.7%,37.5%,15.6%,-7.56% (active),53%,7.54% (active)
CCOC(=O)C1=C(C)n2nc(CC#N)c(C#N)c2NC1c1ccc(Cl)cc1 (stereo not given),97.2%,115%,87.4%,88.8%,100%,87.3%,102%,96.8%,114%,91.2%
CCCCc1n(Cc2ccc3ccccc3n2)cc[n+]1Cc1ccc2ccccc2c1,25.1%,6.43% (active),-22.2% (active),-29.2% (active),-14.3% (active),19.3%,0.543% (active),14.3%,-32.7% (active),-16.9% (active)
CC1(c2ccccc2Cl)NC(=O)NC1=O (stereo not given),105%,100%,101%,105%,113%,103%,97.1%,99.5%,91%,106%
